Hits are enriched below; roughly 6% of the tested compounds scored in any of these assays.
D3 ag: agonists of human D3 dopamine receptor; P35462; D3R DiscoveRx beta-arrestin cells, luminescence, 90 min; max activation, %; actives 0.58% (n = 410,000); in the data active = max activation above about 30%
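Agonist mode: compounds and dopamine controls were applied to plated cells for 90 min at 37 degrees C after an overnight attachment at 1500 cells/well. Luminescent read-out followed 30 - 60 minutes at room temperature with DiscoveRx detection reagent.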
D3 antag: blocks the human D3 dopamine receptor; max response, negative = inhibition, %; actives 2.5% (n = 360,000); AID 652054; D3R cells, DiscoveRx beta-arrestin luminescence, antagonist mode; stronger effect = lower value; in the data active = max response below about -50%; inconclusive = no clear call, values can overlap the other calls
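Cells plated overnight at 1500 cells/well, then exposed to library compounds with dopamine controls for 90 minutes at 37 degrees C. DiscoveRx reagent added for 30–60 minutes at room temperature; luminescence read, quantitative HTS format.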
D1 potentiator: human D1 dopamine receptor positive modulation. actives 0.036% (n = 360,000). potentiation, % at 10 µM. HEK293 TREx D1 cells, calcium flux, dopamine EC20 potentiation. P21728; in the data active = potentiation above about 30%
Target sequence (P21728 whole entry, looked up): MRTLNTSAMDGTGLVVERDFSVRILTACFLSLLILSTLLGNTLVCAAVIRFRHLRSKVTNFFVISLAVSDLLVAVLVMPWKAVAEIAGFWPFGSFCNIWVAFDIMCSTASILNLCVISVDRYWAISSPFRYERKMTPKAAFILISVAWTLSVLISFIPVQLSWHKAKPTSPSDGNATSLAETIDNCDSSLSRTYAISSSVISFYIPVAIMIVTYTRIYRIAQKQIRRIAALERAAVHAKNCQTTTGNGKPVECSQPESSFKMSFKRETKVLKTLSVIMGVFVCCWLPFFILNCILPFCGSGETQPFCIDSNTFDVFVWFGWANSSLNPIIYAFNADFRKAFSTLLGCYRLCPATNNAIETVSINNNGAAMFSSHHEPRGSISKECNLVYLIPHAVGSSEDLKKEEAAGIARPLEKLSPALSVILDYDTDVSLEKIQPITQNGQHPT
D1 antag: antagonists of human D1 dopamine receptor; P21728; HEK293 TREx D1 cells, calcium flux, dopamine EC80; stronger effect = lower value; activity change, negative = inhibition, % at 10 µM; actives 3.2% (n = 360,000); AID 504652; in the data active = activity change below about -30%
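Antagonism measured as reduced calcium response to an EC80 dopamine addition following 180 s compound pre-read; cells were inducible HEK293 Trex D1 plated overnight at 30 C, read kinetically at 1 cycle/sec.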
D1 agonist: activates the human D1 dopamine receptor; actives 1% (n = 360,000); AID 504660; HEK293 T-REx D1 cells, calcium flux, agonist mode; activation, % at 2 µM; P21728; in the data active = activation above about 30%
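Agonism was scored from calcium flux recorded over 180 s (1 read/s) after pintool compound addition, following a 10-cycle baseline. Cells were inducible force-coupled HEK293 TREx D1, plated overnight at 30 C and loaded with no-wash calcium dye.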
Of the large screens only hits and unclear results are named; the others gave an inactive call.

CCN1CCCC(OC(=O)C(c2ccccc2)c2ccccc2)C1 (configuration not stated)	D3 antag -53
COc1ccc(-c2noc(CSc3nnc(C)n3-c3ccc(C)cc3)n2)cc1	none (no result: D3 antag)
CC1CCN(C(=O)C2CCC(=O)N(Cc3ccc(Cl)cc3)C2)CC1 (configuration not stated)	none
COc1ccc(Br)cc1CN1CCCC(C(=O)N2CCCCC2)C1 (configuration not stated)	D3 antag -89.1
CC1(C)CC(=O)C2=C(C1)OC(/N=C/N1CCOCC1)=C(C#N)C2c1ccccc1 (configuration not stated)	none
CCC(C)[C@H](NC(=O)NC1CCN(Cc2ccccc2)CC1)C(=O)OC (some centres not stated)	D3 antag -50.2
COC(=O)CC1Oc2ccccc2-n2cc(-c3ccc(F)cc3)nc21 (configuration not stated)	none (no result: D3 antag)
C#CCOCCOCCOCCNc1nc(N2CCN(C(=O)[C@H](CO)n3cc([C@@H](N)C(C)C)nn3)CC2)nc(N2CCN(C(=O)[C@H](CO)n3cc([C@@H](N)C(C)C)nn3)CC2)n1	none (no result: D1 potentiator, D1 antag, D1 agonist)
Cc1cc(C(=O)N2CCC2(C)C(=O)NS(=O)(=O)c2ccccc2Cl)nn1C (configuration not stated)	none (no result: D1 potentiator, D1 antag, D1 agonist)
O=S(=O)(c1cccc(-c2cn3ccccc3n2)c1)N1CCCCC1	D1 antag -46.6
Cc1nnc(Sc2cc(NCCCO)c([N+](=O)[O-])c3nonc23)s1	D3 antag -96.8
COCCNS(=O)(=O)c1ccc2c(c1)C(=O)c1cc(S(=O)(=O)NCCOC)ccc1-2	none
Cc1ccc2c(c1)c(=O)c1ccccc1n2CCCC(=O)Nc1c(F)cccc1F	none (no result: D3 antag)
Nc1nn(-c2ccccc2)c(N)c1N=Nc1ccc2c(c1)OCO2	D1 antag -45
COC(=O)Oc1c(Br)c(=O)oc2ccccc12	D3 antag -82 (no result: D1 potentiator, D1 antag, D1 agonist)
COc1ccc(C(C(=O)NCc2ccccc2)n2c(=O)c(-c3ccco3)nc3ccccc32)cc1 (configuration not stated)	none (no result: D1 potentiator, D1 antag, D1 agonist)
O=C(C1=C[C@H](c2csc3ccccc23)C[C@H](OCc2ccc(CO)cc2)O1)N1CCN(Cc2ccc3c(c2)OCO3)CC1	D1 antag -33.6
CCCNC(=O)c1csc2c1CCCCC2	none
CC(C)C[C@H]1CNC(=S)N1C[C@H]1CCCN1C[C@H](Cc1ccccc1)N1C[C@H](Cc2ccc(O)cc2)N(CC2CCCCC2)C1=S	none (no result: D1 potentiator, D1 antag, D1 agonist)
COc1ccc(OCCCC(=O)Nc2cccc(SC)c2)cc1	D1 antag -73
CC(=O)NS(=O)(=O)c1ccc(NC(=O)c2ccc(Cl)cc2[N+](=O)[O-])cc1	none
CCCn1c2ccccc2c2cnn(CC(=O)NCc3cc(OC)ccc3OC)c(=O)c21	none (no result: D3 antag)
NC(=S)N/N=C/c1ccc(-c2ccc([N+](=O)[O-])cc2)o1	none
Cc1ccc2occ(CC(=O)Nc3ccc(Cl)c(C(F)(F)F)c3)c2c1	D1 antag -31 (no result: D3 antag)
O=C(OCCN1CCCCC1)c1ccccc1Br	none
CCCCCCc1cc2cc(-c3cn4c(n3)sc3cc(OC)ccc34)c(=O)oc2cc1O	none (no result: D3 antag)
O=C(C1=C[C@H](c2csc3ccccc23)C[C@H](OCc2ccc(CO)cc2)O1)N1CCOCC1	none
COc1ccc(/C=C/C(=O)Nc2ccc(C)cc2)cc1	D1 antag -64.5 (no result: D3 antag)
O=C(Nc1ccc(Nc2ccccc2)cc1)c1ccc(Cl)cc1[N+](=O)[O-]	D3 antag -66 (no result: D1 potentiator, D1 antag, D1 agonist)
CC(=O)c1sc2nsc(SCCN3CCCCC3)c2c1N	none
CCCN1CCc2c(sc(NC(=O)c3ccc(S(=O)(=O)N(C)c4ccccc4)cc3)c2C(=O)NC)C1	D1 agonist 63
COCOCCn1cc(CN2CCS(=O)(=O)N(Cc3ccc(-c4ccc(Cl)nc4)cc3)C(C)C2=O)nn1 (configuration not stated)	none (no result: D1 potentiator, D1 antag, D1 agonist)
COc1ccc(N(C)C(=O)CCC(=O)Nc2ccc3nc(N4CCOCC4)cc(C)c3c2)c(OC)c1	D3 ag 35
Cc1c(O)ccc(NS(=O)(=O)c2ccccc2)c1C	D1 antag -36.4
N#Cc1nc(NCC(F)F)c2ncn(-c3cccc(Cl)c3)c2n1	D1 antag -49.3 (no result: D3 ag, D3 antag)
CCOC(=O)c1ccc(Nc2sc(C(=O)c3cccc([N+](=O)[O-])c3)c(N)c2C#N)cc1	D1 antag -32
O=C(Nc1cccc(S(=O)(=O)N2CCOCC2)c1)C1COc2ccccc2O1 (configuration not stated)	none
O=C(c1ccc(Cl)cc1)n1nc(-c2ccccc2)nc1NCc1ccco1	none (no result: D3 antag)
Cc1ccccc1-c1nc2c3c(-c4ccccc4)c(-c4ccccc4)oc3ncn2n1	none (no result: D3 antag)
COC(=O)CSc1n[nH]c(=S)s1	D3 antag -68
O=S(=O)(NCC[C@@H]1CC[C@H](NS(=O)(=O)c2cccc(F)c2)[C@@H](CO)O1)c1cccc(F)c1	none (no result: D1 potentiator, D1 antag, D1 agonist)
CCCCN(C)c1c(C)nc2ccc(C(=O)N(C)CCN(C)C)cn12	D3 antag -71 (no result: D1 potentiator, D1 antag, D1 agonist)
c1ccc(Cc2noc(CN3CCN(CCOc4ccccc4)CC3)n2)cc1	D3 antag -53
O=[N+]([O-])c1c(Nc2cccc(O)c2)cc(Cl)c2nonc12	D3 antag -131
COc1ccc(C(=O)C2CCN(C(=O)c3ccco3)CC2)cc1	D1 antag -40
CC1=C(C(=O)Nc2ccc(Cl)cc2)C(CC(C)C)n2nc(SCc3ccccc3C)nc2N1 (configuration not stated)	none (no result: D3 antag)
CCOC(=O)NC(=O)c1cn(Nc2ncc(Cl)cc2C(F)(F)F)c(=O)[nH]c1=O	D1 antag -43.6
Cc1ccc(S(=O)(=O)N2CC3C(=O)CC(c4ccccc4)N(S(=O)(=O)c4ccc(C)cc4)C3CC2c2cccc(Cl)c2)cc1 (configuration not stated)	none (no result: D1 potentiator, D1 antag, D1 agonist)
Cc1ccccc1N1CC(c2nc3ccccc3n2Cc2ccc(Br)cc2)CC1=O (configuration not stated)	none (no result: D3 antag)
COc1ccccc1OCCNC1CCCC1	D3 antag -76
O=c1c(S(=O)(=O)c2cccc(Cl)c2)cn(Cc2ccccc2)c2cc(N3CCCCC3)c(F)cc12	none (no result: D3 antag)
Cc1nn(-c2ccc(N3CCCC3)nn2)c(C)c1CCC(=O)NCc1ccc(F)cc1	none (no result: D3 antag)
OC(COc1c(F)cc(Br)cc1F)CN1CCc2ccccc2C1 (configuration not stated)	D3 antag -111
CCn1c(=O)n(-c2ccc(F)c(Cl)c2)c(=O)c2sc3ccccc3c21	none (no result: D3 antag)
CN(CC(=O)Nc1ccccc1Cl)C(=O)Cn1cc(C(F)(F)F)ccc1=O	D1 antag -33
CCOc1ccc(C)cc1S(=O)(=O)n1nc(C)cc1C	none
CN1C(=S)N(c2cccnc2)C(=O)/C1=C\c1ccc(C(C)(C)C)cc1	none
Cc1ccc(S(=O)(=O)N(CCCc2c(C)nc[nH]c2=O)c2ccccc2)cc1	none (no result: D1 potentiator, D1 antag, D1 agonist)
CSc1ncc(C(=O)Nc2ccccc2C(F)(F)F)c(-c2ccccc2)n1	none (no result: D3 antag)
CN1CCN(C(=O)c2ccc(CSc3ccc(Cl)cc3)cc2)CC1	D1 antag -30
COc1cc(/C=C/c2ccc3cccc(OC)c3n2)c(OC(C)=O)c([N+](=O)[O-])c1	D3 antag -53, D1 antag -32
COc1ccccc1NC(=O)c1ccc(NC(=O)CSc2ncn[nH]2)cc1	D1 antag -44.7

Bioassay records as filed in PubChem BioAssay.
